Source: PubChem
Sampled rows, rich in hits. Any-hit rate of the full collection: about 2.1%.
SMARCA2 act: increases SMARCA2 function in MMTV reporter cells. activation, % at 9.1 µM. MG213 cells, MMTV-luciferase reporter, dexamethasone, overnight. 370,000 tested, 1% active; in the data active means activation above about 7.8%;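 further: 0% = vehicle wells and 100% = reference activator wells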
bovine MsrA act: bovine methionine sulfoxide reductase A activation; purified bovine MsrA, absorbance read-out; activation, % at 10.6 µM; 360,000 tested, 0.3% active; in the data active means activation above about 7.5%;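 further: 0% = vehicle and 100% = reference activator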
MsrA inh: bovine MsrA inhibition. purified bovine MsrA, absorbance read-out. inhibition, % at 15.5 µM. 360,000 tested, 0.75% active. AID 651718; in the data active means inhibition above about 4.5%;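 further: 0% = vehicle wells with enzyme and 100% = reference inhibitor wells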
ABCB6 inh MLPCN: blocks the human ABCB6 transporter; Q9NP58; K562-ABCB6 porphyrin accumulation, flow cytometry, 1 h; stronger effect = lower value; fluorescence ratio to DMSO, % at 10 µM; 360,000 tested, 0.19% active; AID 602162;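 active means fluorescence ratio to DMSO below 75%, the collection mean minus 3 SD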;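 further: signal is porphyrin accumulated inside mitochondria; 100% equals median channel fluorescence of DMSO control wells; lower ratio means ABCB6 inhibition with less porphyrin fluorescence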
Target sequence (Q9NP58 whole entry, looked up): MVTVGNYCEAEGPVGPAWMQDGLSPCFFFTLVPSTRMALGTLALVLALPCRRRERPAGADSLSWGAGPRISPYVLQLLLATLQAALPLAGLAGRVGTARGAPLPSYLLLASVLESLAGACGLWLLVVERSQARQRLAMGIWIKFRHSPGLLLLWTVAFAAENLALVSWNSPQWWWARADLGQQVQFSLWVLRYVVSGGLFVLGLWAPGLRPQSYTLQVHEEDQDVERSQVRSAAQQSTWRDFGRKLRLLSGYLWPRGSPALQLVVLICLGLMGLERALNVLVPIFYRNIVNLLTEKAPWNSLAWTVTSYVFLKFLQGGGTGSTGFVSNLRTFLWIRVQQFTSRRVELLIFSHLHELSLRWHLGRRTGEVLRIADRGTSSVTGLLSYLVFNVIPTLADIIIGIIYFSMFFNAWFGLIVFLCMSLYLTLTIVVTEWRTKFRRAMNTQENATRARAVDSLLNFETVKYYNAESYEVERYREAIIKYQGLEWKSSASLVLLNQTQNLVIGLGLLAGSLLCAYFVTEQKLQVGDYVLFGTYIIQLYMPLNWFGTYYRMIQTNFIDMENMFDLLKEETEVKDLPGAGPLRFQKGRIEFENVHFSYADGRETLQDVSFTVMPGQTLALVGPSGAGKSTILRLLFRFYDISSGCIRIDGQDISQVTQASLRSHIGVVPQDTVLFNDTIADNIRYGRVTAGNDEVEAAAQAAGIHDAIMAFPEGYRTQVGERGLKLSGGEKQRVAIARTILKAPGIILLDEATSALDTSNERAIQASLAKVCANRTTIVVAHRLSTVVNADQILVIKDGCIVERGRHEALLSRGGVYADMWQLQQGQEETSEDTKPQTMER
SMARCA2 conf: confirmation of SMARCA2 (BRM) function activators; activation, % at 9.1 µM; shares compounds with SMARCA2 act; 3,500 tested, 30% active; MG213 cells, MMTV-luciferase with dexamethasone, luminescence, overnight; MG213 cells expressing E1A, Rb sequestered; DMSO wells 0%, reference activator 100%;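 active means activation above its plate's cutoff, the mean activation of tested wells plus 3 SD, cut at about 7.9% in these data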
GAL4-VP16 Luc: activates GAL4-VP16 luciferase, flagging SMARCA2 activator hits | HEK293 GAL4-VP16 pG5luc reporter, luciferase luminescence; scaled: DMSO wells 0%, SAHA wells 100% | AID 686939 | 3,500 tested, 41% active | activation, % at 9.1 µM | shares compounds with SMARCA2 act;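 active means activation above the solvent-only control well mean plus 3 SD, averaged across control plates, cut at about 5.2% in these data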
* = called active by the depositor.

What do the screens show for `Cc1ccc(OCC(C)CN2CCC(C(O)(c3ccccc3)c3ccccc3)CC2)cc1` (stereo not drawn)?
SMARCA2 act: -6

What do the screens show for `CCNC(=O)C1(C)CCCN(C(=O)c2nc3ccccc3s2)C1` (stereo not drawn)?
SMARCA2 act: 6; bovine MsrA act: -7; MsrA inh: 0; ABCB6 inh MLPCN: 92

What do the screens show for `CCc1sc(C(=O)NCc2ccco2)cc1C`?
SMARCA2 act: 11*; bovine MsrA act: -5; MsrA inh: 0; ABCB6 inh MLPCN: 92; SMARCA2 conf: -1; GAL4-VP16 Luc: 1

Results for Cc1ccc2[nH]c(=O)c3cc(C(=O)N(C)Cc4ccco4)sc3c2c1 ?
SMARCA2 act: 8.4*; bovine MsrA act: -1; MsrA inh: 1; ABCB6 inh MLPCN: 99; SMARCA2 conf: 13*; GAL4-VP16 Luc: -1

How did COc1ccc(CNC(=O)CSc2nnnn2C)cc1OC do in these assays?
SMARCA2 act: 8.5*; bovine MsrA act: -4; MsrA inh: -1; ABCB6 inh MLPCN: 92; SMARCA2 conf: 2; GAL4-VP16 Luc: 1

How did Cc1ccc(SCC(=O)Nc2ccc(N3CCN(C)CC3)c(F)c2)cc1 do in these assays?
SMARCA2 act: 11*; bovine MsrA act: 0; MsrA inh: 1; ABCB6 inh MLPCN: 98; SMARCA2 conf: 5; GAL4-VP16 Luc: 4

What do the screens show for `CCOc1ccc(/C=N/Nc2ccccn2)cc1OC`?
SMARCA2 act: 2; bovine MsrA act: -6; MsrA inh: 3; ABCB6 inh MLPCN: 99

Results for Nc1cc(N)nc(SCCc2ccccc2)n1 ?
SMARCA2 act: 9.5*; bovine MsrA act: -2; MsrA inh: 0; ABCB6 inh MLPCN: 98; SMARCA2 conf: 3; GAL4-VP16 Luc: 1

Results for CCOc1ccc2[nH]c(C(=O)N/N=C/c3ccc(OC)cc3)cc2c1 ?
SMARCA2 act: -2; bovine MsrA act: -6; MsrA inh: 4; ABCB6 inh MLPCN: 97

Results for Cn1sccc1=O ?
SMARCA2 act: 9.4*; bovine MsrA act: 7; MsrA inh: 2; ABCB6 inh MLPCN: 93; SMARCA2 conf: 17*; GAL4-VP16 Luc: 2

What do the screens show for `CCOc1ccc(/C(O)=C2/C(=O)C(=O)N(CCOCCO)C2c2ccc(F)cc2)cc1` (stereo not drawn)?
SMARCA2 act: 0; bovine MsrA act: -1; MsrA inh: 2; ABCB6 inh MLPCN: 98

What do the screens show for `CC(C)C(=O)Nc1cccc(NC(=O)c2cc3ccccc3o2)c1`?
SMARCA2 act: 9.4*; bovine MsrA act: -3; MsrA inh: 1; ABCB6 inh MLPCN: 100; SMARCA2 conf: 7; GAL4-VP16 Luc: 10*

Results for COC(=O)C1CN(Cc2ccccc2)CCS(=O)(=O)N1Cc1cn(Cc2ccc(C)cc2)nn1 (stereo not drawn) ?
SMARCA2 act: -2

How did O=C(CSc1nc2c(cnn2-c2ccc(F)cc2)c(=O)[nH]1)N1CCCc2ccccc21 do in these assays?
SMARCA2 act: 5; bovine MsrA act: 1; MsrA inh: 0; ABCB6 inh MLPCN: 99

Results for CCC(OCC(O)CN1CCN(CCN2C(=O)c3cccc4cccc(c34)C2=O)CC1)c1ccccc1 (stereo not drawn) ?
SMARCA2 act: 9.4*; bovine MsrA act: -6; MsrA inh: 1; ABCB6 inh MLPCN: 95; SMARCA2 conf: 1; GAL4-VP16 Luc: 5

What do the screens show for `CCCNC(=O)c1n[nH]c(=O)c2ccccc12`?
SMARCA2 act: 1; bovine MsrA act: -4; MsrA inh: 0; ABCB6 inh MLPCN: 104

How did COc1ccc(/C=N/NC(=O)c2ccc3c(c2)OCO3)cc1 do in these assays?
SMARCA2 act: 5; bovine MsrA act: -3; MsrA inh: 4; ABCB6 inh MLPCN: 157

What do the screens show for `COc1ccc(C(=O)CC(=O)c2ccc(OC)cc2)cc1`?
SMARCA2 act: -1; bovine MsrA act: -4; MsrA inh: 1; ABCB6 inh MLPCN: 93

How did O=C1SC(Cc2ccccc2)C(=O)N1c1ccccc1 (stereo not drawn) do in these assays?
SMARCA2 act: 8.3*; bovine MsrA act: -5; MsrA inh: -1; ABCB6 inh MLPCN: 94; SMARCA2 conf: -4; GAL4-VP16 Luc: 0

Results for O=C(NC1CCCCN(Cc2cccc(C(F)(F)F)c2)C1=O)c1cccc(F)c1 (stereo not drawn) ?
SMARCA2 act: -5

How did COc1ccc(S(=O)(=O)N2CCN(C(=O)CSc3nc4ccccc4nc3N3CCCCC3)CC2)cc1 do in these assays?
SMARCA2 act: -3

What do the screens show for `Cc1cccc(-n2c(C)cc(/C=N\NC(=O)c3ccco3)c2C)c1`?
SMARCA2 act: 4; bovine MsrA act: -4; MsrA inh: 4; ABCB6 inh MLPCN: 104
